Source: PubChem BioAssay AID651951 (The Scripps Research Institute Molecular Screening Center, 2012)
Out of some 2,400 compounds screened, about 1,100 (46%) were called active. So high a share suggests a set chosen from earlier hits. These entries were drawn from the full list. A number with no mark means an inactive call.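 Rule for the calls: active = inhibition above the run cutoff, the mean inhibition of all test compounds plus 3 SD (cut at about 49% in these data); inactive = the rest.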

Target: Trace amine-associated receptor 1 (Homo sapiens) (UniProt Q96RJ0)
Sequence (Q96RJ0 whole entry, looked up): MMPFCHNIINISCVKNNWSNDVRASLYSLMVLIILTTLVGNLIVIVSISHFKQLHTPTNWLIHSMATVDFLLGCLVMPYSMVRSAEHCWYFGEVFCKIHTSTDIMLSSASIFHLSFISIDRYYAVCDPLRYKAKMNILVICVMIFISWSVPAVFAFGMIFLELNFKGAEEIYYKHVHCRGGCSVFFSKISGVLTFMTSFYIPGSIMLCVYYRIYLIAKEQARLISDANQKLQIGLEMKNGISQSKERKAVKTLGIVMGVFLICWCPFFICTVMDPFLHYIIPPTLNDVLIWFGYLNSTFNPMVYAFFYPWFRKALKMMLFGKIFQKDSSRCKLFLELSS
Assay: loss of beta-PEA response after agonist pre-exposure – cell-based, fluorescence, tachyphylaxis, counter-screen for TAAR1 agonist project, confirmation (AID 651951);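 note: beta-PEA stimulus applied at its EC80; loss of beta-PEA calcium signal after compound pretreatment read as receptor desensitization; 0% = DMSO with beta-PEA at EC80 and 100% = DMSO alone without agonist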
Conditions: CHO RD-HGA16 hTAAR1, Fluo-8 calcium, at 3 µM, active compounds read high

Row | Structure (SMILES) | inhibition
1 | c1ccc(C2CNCc3c2ccc2ccccc32)cc1 (stereo not given) | 95.2% (active)
2 | Cc1cc(=O)oc2c(C)c(OCC(=O)NCCN3CCOCC3)ccc12 | 2.28%
3 | COc1ccc(Cl)cc1C(=O)NNC(=S)NC(=O)/C=C/c1ccco1 | 67.7% (active)
4 | CCCCCc1c(-c2ccc(OC)c(OC)c2)ncn1CCc1ccccc1OC | 97.1% (active)
5 | CCCSc1nc2c(c(=O)n(C)c(=O)n2C)n1Cc1ccc(C)cc1 | 37.9%
6 | O=C(CCCN=C1NS(=O)(=O)c2ccccc21)OCC(=O)c1ccc(F)c(F)c1 | 37.4%
7 | CN(C)CCCN(C(=O)c1ccc(S(=O)(=O)N2CCCc3ccccc32)cc1)c1nc2ccc(F)cc2s1 | 53.1% (active)
8 | O=C(N[C@H](C(=O)N1CCC[C@H]1C(=O)NCCc1ccccc1Cl)c1ccccc1)c1ccccc1 | 85.5% (active)
9 | N#Cc1ccc(OCCCN2CCC(C(O)(c3ccccc3)c3ccccc3)CC2)c(F)c1 | 23.9%
10 | S=C(Nc1ccc(Br)cc1)NC1CCN(Cc2ccccc2)CC1 | 48.3%
11 | c1ccc(Nc2nc(N3CCOCC3)c3ccccc3n2)cc1 | 93% (active)
12 | CCCC1CCC(=NNC(=S)NCCc2ccccc2)CC1 (stereo not given) | 51.7% (active)
13 | Nc1nnn(CC(=O)N/N=C/c2ccccc2)n1 | 17.8%
14 | CCCCOc1ccc(CSC(=N)N)cc1[N+](=O)[O-] | 12.3%
15 | CC(Oc1ccc2ccccc2c1)C(=O)NNC(=S)NC(=O)c1ccco1 (stereo not given) | 70.9% (active)
16 | COc1cc(OC)cc(C(=O)N[C@H](C(=O)OCC(=O)NC(C)c2ccccc2)C(C)C)c1 (stereo not given in full) | 12.6%
17 | O=C(NCCc1ccccc1)C(=O)NCC1OCCN1S(=O)(=O)c1cccs1 (stereo not given) | 36.3%
18 | S=C(NCCc1ccccc1)N1CCn2cccc2C1c1ccncc1 (stereo not given) | 83.2% (active)
19 | COc1ccc(OC)c(NC(=S)N2CCc3ccccc3C2)c1 | 40.2%
20 | Nc1c(C(=O)c2cccs2)sc2nsc(SCCN3CCCCC3)c12 | 60.8% (active)

Row | Structure (SMILES) | inhibition
21 | COC(=O)c1[nH]c2cccc(C)c2c1NC(=O)CN1CCCc2ccccc21 | 35.7%
22 | Cc1cc2nc3c(=O)[nH]c(=O)nc-3n(C[C@H](O)[C@H](O)[C@H](O)CO)c2cc1C | 53.2% (active)
23 | CC(NC(=O)c1cc(-c2ccccc2)on1)c1ccccc1 (stereo not given) | 51.1% (active)
24 | Cc1ccc(Sc2cc(N3CCOCC3)nc(-c3ccccc3)n2)cc1 | 7.49%
25 | COc1ccc(C(N)c2csc(NC(=O)Nc3cccc(C(F)(F)F)c3)n2)cc1 (stereo not given) | 44.9%
26 | COc1cccc(N(CC(=O)N2CCc3ccccc3C2)S(C)(=O)=O)c1 | 15.3%
27 | Cc1cccc(NC(=O)C(C)N2C(=O)C3C4CC(C(Br)C4Br)C3C2=O)c1 (stereo not given) | 52.5% (active)
28 | O=C(NNC(=S)NC(=O)c1cn(-c2ccccc2)nc1-c1ccccc1)c1ccncc1 | 79.3% (active)
29 | COc1ccc(C(=O)CN2C(=O)NC(C)(c3ccc(C)cc3)C2=O)cc1OC (stereo not given) | 10.7%
30 | Cc1ccccc1NC(=S)NC(=O)Cc1ccc(Cl)cc1 | 81.5% (active)
31 | CCCCCc1c(-c2cccc(Br)c2)ncn1CCc1ccccc1OC | 20.5%
32 | COCCCn1c(Cc2csc(Nc3cccc(Cl)c3)n2)nnc1SCC(=O)OC1CCCCC1 | -2.24%
33 | OC(CNCCc1ccc(Cl)cc1Cl)COc1ccccc1 (stereo not given) | 79.2% (active)
34 | CCOc1ccc(Br)cc1CSC(=N)N | 67% (active)
35 | NC(c1ccccc1)c1csc(NC(=O)Nc2cccc(C(F)(F)F)c2)n1 (stereo not given) | 50.7% (active)
36 | COc1ccc(NC(=O)C(=O)NCC(c2ccco2)N2CCc3ccccc3C2)cc1 (stereo not given) | -6.26%
37 | CCN(CC)c1ccc2oc(=O)c(C)nc2c1 | 25.7%
38 | CCC(c1nnnn1Cc1ccco1)N(CCc1ccccc1)Cc1cc2cccc(C)c2[nH]c1=O (stereo not given) | 20.6%
39 | COc1ccc(OC)c(C(c2nnnn2C(C)(C)C)N2CCc3ccccc3C2)c1 (stereo not given) | 17.8%
40 | CCCn1c(O)c(CN2CCCC(C)C2)c(C)c(C#N)c1=O (stereo not given) | 55.8% (active)

Row | Structure (SMILES) | inhibition
41 | CCc1ccccc1S(=O)(=O)Cc1ccc(C(=O)NCCc2ccccc2)o1 | 77.1% (active)
42 | CCc1ccc(-c2nn(-c3ccccc3)cc2CSC(=N)N)cc1 | 25.1%
43 | CCCCCc1c(Cc2ccccc2)ncn1CCc1ccccc1OC | 88.8% (active)
44 | CCCCCCCCCCOC(=O)Cn1c(COc2ccc(C)cc2)[n+](C)c2ccccc21 | 102% (active)
45 | Cc1ccc(O)c(NC(=S)NC(=O)COc2ccc(Br)cc2)c1 | 104% (active)
46 | c1ccc(-c2csc(N3CCc4ccccc4C3)n2)cc1 | 15.3%
47 | COc1ccc(CC(N)c2csc(NC(=O)Cc3ccccc3)n2)cc1 (stereo not given) | 23.6%
48 | COc1cccc(-c2cnc(OC(C)(C)C)nc2OC(C)(C)C)c1 | 3.93%
49 | Cc1ccc(Cl)cc1N1CCN(C(=O)c2cccc3c(=O)c(C)c(-c4ccccc4)oc23)CC1 | 80.9% (active)
50 | O=C1CCCC(O)=C1C=NCCc1ccccc1 | 32.1%
51 | CC(=O)Oc1ccc(Cn2c(C)c(C(=O)NCc3ccc(C#N)cc3)sc2=O)cc1 | 72.9% (active)
52 | O=C(NCCc1ccccc1)/C(=C\c1ccc([N+](=O)[O-])cc1)NC(=O)c1ccccc1 | 7.67%
53 | CCCc1cc(C(=O)Nc2ccc(C(=O)OC)cc2)cs1 | 11%
54 | O=C(Nc1cccc(NC(=O)c2ccc(Br)cc2)c1)c1ccccc1 | -9.63%
55 | CCCCCC(=O)NC(=S)NNC(=O)c1ccc([N+](=O)[O-])cc1 | 61% (active)
56 | CN(C)c1ccc(/C=C2\NC(=S)N(Cc3ccccc3)C2=O)cc1 | 63.9% (active)
57 | NC(=O)C1=C[C@H](c2csc3ccccc23)C[C@H](OCc2ccc(CO)cc2)O1 | 50.8% (active)
58 | O=C(/C=C/[C@H]1O[C@@H](n2cnc3c(NC(=O)c4ccccc4)ncnc32)[C@H](O)[C@@H]1O)NCc1ccccc1 | -5.17%
59 | COc1ccc(C(=O)NNC(=S)NC(=O)c2ccccc2)cc1 | 76.1% (active)
60 | O=C(Nc1ccc(F)cc1)Nc1nnc([C@H]2C[C@H](O)[C@@H](CO)O2)s1 | 25.5%
